# According to the supplement of paper PMC4466140:
# Legend:
# Assay in all cases: SPOT peptide array binding signal intensity (averaged, normalized) (arbitrary units (background-subtracted, floor 0; scale differs between SH3 domains)); higher = stronger binding of the SH3 domain to the peptide
# AgAbp1 = biological target: AgAbp1
# Summary of the method: (§1)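 GST-fused SH3 domains from four yeast species were expressed in E. coli BL21(DE3), purified on glutathione Sepharose and incubated at 10 μg/ml overnight at 4°C in TBS-based blocking buffer on cellulose membranes carrying synthetic 15-mer peptides, with cysteines replaced by serines. Bound protein was detected with anti-GST antibody, an HRP anti-mouse secondary and luminol, then imaged and quantified with Genespotter. Binding signal is the normalized, background-subtracted spot intensity averaged over replicates, in arbitrary units that differ between domains.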
# AgBbc1 = biological target: AgBbc1
# Summary of the method: as §1
# AgBem1-D1 = biological target: AgBem1-D1
# Summary of the method: as §1
# AgBzz1-D1 = biological target: AgBzz1-D1
# Summary of the method: as §1
# AgBzz1-D2 = biological target: AgBzz1-D2
# Summary of the method: as §1
# AgCyk3 = biological target: AgCyk3
# Summary of the method: as §1
# AgFus1 = biological target: AgFus1
# Summary of the method: as §1
# AgHof1 = biological target: AgHof1
# Summary of the method: as §1
# AgHse1 = biological target: AgHse1
# Summary of the method: as §1
# AgLsb1 = biological target: AgLsb1
# Summary of the method: as §1
# AgLsb4 = biological target: AgLsb4
# Summary of the method: as §1
# AgMyo5 = biological target: AgMyo5
# Summary of the method: as §1
# AgNbp2 = biological target: AgNbp2
# Summary of the method: as §1
# AgRvs167 = biological target: AgRvs167
# Summary of the method: as §1
# AgSho1 = biological target: AgSho1
# Summary of the method: as §1
# AgSla1-D1-D2 = biological target: AgSla1-D1-D2
# Summary of the method: as §1
# AgSla1-D3 = biological target: AgSla1-D3
# Summary of the method: as §1
# CaAbp1-D1 = biological target: CaAbp1-D1
# Summary of the method: as §1
# CaAbp1-D2 = biological target: CaAbp1-D2
# Summary of the method: as §1
# CaBbc1 = biological target: CaBbc1
# Summary of the method: as §1
# CaBem1-D1 = biological target: CaBem1-D1
# Summary of the method: as §1
# CaBzz1-D1 = biological target: CaBzz1-D1
# Summary of the method: as §1
# CaBzz1-D2 = biological target: CaBzz1-D2
# Summary of the method: as §1
# CaCyk3 = biological target: CaCyk3
# Summary of the method: as §1
# CaFus1 = biological target: CaFus1
# Summary of the method: as §1
# CaHof1 = biological target: CaHof1
# Summary of the method: as §1
# CaHse1 = biological target: CaHse1
# Summary of the method: as §1
# CaLsb1 = biological target: CaLsb1
# Summary of the method: as §1
# CaLsb4 = biological target: CaLsb4
# Summary of the method: as §1
# CaMyo5 = biological target: CaMyo5
# Summary of the method: as §1
# CaNbp2 = biological target: CaNbp2
# Summary of the method: as §1
# CaRvs167 = biological target: CaRvs167
# Summary of the method: as §1
# CaRvs167-3 = biological target: CaRvs167-3
# Summary of the method: as §1
# CaSho1 = biological target: CaSho1
# Summary of the method: as §1
# CaSla1-D1-D2 = biological target: CaSla1-D1-D2
# Summary of the method: as §1
# CaSla1-D3 = biological target: CaSla1-D3
# Summary of the method: as §1
# ScAbp1 = biological target: ScAbp1
# Summary of the method: as §1
# ScBbc1 = biological target: ScBbc1
# Summary of the method: as §1
# ScBem1-D1 = biological target: ScBem1-D1
# Summary of the method: as §1
# ScBzz1-D1 = biological target: ScBzz1-D1
# Summary of the method: as §1
# ScBzz1-D2 = biological target: ScBzz1-D2
# Summary of the method: as §1
# ScCyk3 = biological target: ScCyk3
# Summary of the method: as §1
# ScFus1 = biological target: ScFus1
# Summary of the method: as §1
# ScHof1 = biological target: ScHof1
# Summary of the method: as §1
# ScHse1 = biological target: ScHse1
# Summary of the method: as §1
# ScLsb1 = biological target: ScLsb1
# Summary of the method: as §1
# ScLsb2 = biological target: ScLsb2
# Summary of the method: as §1
# ScLsb3 = biological target: ScLsb3
# Summary of the method: as §1
# ScLsb4 = biological target: ScLsb4
# Summary of the method: as §1
# ScMyo3 = biological target: ScMyo3
# Summary of the method: as §1
# ScMyo5 = biological target: ScMyo5
# Summary of the method: as §1
# ScNbp2 = biological target: ScNbp2
# Summary of the method: as §1
# ScPex13 = biological target: ScPex13
# Summary of the method: as §1
# ScRvs167 = biological target: ScRvs167
# Summary of the method: as §1
# ScSho1 = biological target: ScSho1
# Summary of the method: as §1
# ScSla1-D1-D2 = biological target: ScSla1-D1-D2
# Summary of the method: as §1
# ScSla1-D3 = biological target: ScSla1-D3
# Summary of the method: as §1
# SpAbp1-D1 = biological target: SpAbp1-D1
# Summary of the method: as §1
# SpBbc1 = biological target: SpBbc1
# Summary of the method: as §1
# SpBzz1-D1 = biological target: SpBzz1-D1
# Summary of the method: as §1
# SpBzz1-D2 = biological target: SpBzz1-D2
# Summary of the method: as §1
# SpCyk3 = biological target: SpCyk3
# Summary of the method: as §1
# SpHof1 = biological target: SpHof1
# Summary of the method: as §1
# SpHof1-2 = biological target: SpHof1-2
# Summary of the method: as §1
# SpHof1-3 = biological target: SpHof1-3
# Summary of the method: as §1
# SpHse1 = biological target: SpHse1
# Summary of the method: as §1
# SpLsb1 = biological target: SpLsb1
# Summary of the method: as §1
# SpLsb4 = biological target: SpLsb4
# Summary of the method: as §1
# SpMyo1 = biological target: SpMyo1
# Summary of the method: as §1
# SpNbp2 = biological target: SpNbp2
# Summary of the method: as §1
# SpPex13 = biological target: SpPex13
# Summary of the method: as §1
# SpRvs167 = biological target: SpRvs167
# Summary of the method: as §1
# SpSla1-D1-D2 = biological target: SpSla1-D1-D2
# Summary of the method: as §1
# SpSla1-D3 = biological target: SpSla1-D3
# Summary of the method: as §1
binder,measurement,setting,value
NTMKKRPAPPSLPSL,SPOT peptide array binding signal intensity,AgAbp1,93
same,SPOT peptide array binding signal intensity,AgBbc1,21
same,SPOT peptide array binding signal intensity,AgBem1-D1,405
same,SPOT peptide array binding signal intensity,AgBzz1-D1,152
same,SPOT peptide array binding signal intensity,AgBzz1-D2,240
same,SPOT peptide array binding signal intensity,AgCyk3,≤ 0
same,SPOT peptide array binding signal intensity,AgFus1,375
same,SPOT peptide array binding signal intensity,AgHof1,286
same,SPOT peptide array binding signal intensity,AgHse1,641
same,SPOT peptide array binding signal intensity,AgLsb1,15.5
same,SPOT peptide array binding signal intensity,AgLsb4,61.5
same,SPOT peptide array binding signal intensity,AgMyo5,66.5
same,SPOT peptide array binding signal intensity,AgNbp2,384
same,SPOT peptide array binding signal intensity,AgRvs167,3.33
same,SPOT peptide array binding signal intensity,AgSho1,496
same,SPOT peptide array binding signal intensity,AgSla1-D1-D2,114
same,SPOT peptide array binding signal intensity,AgSla1-D3,59.8
same,SPOT peptide array binding signal intensity,CaAbp1-D1,1570
same,SPOT peptide array binding signal intensity,CaAbp1-D2,892
same,SPOT peptide array binding signal intensity,CaBbc1,151
same,SPOT peptide array binding signal intensity,CaBem1-D1,279
same,SPOT peptide array binding signal intensity,CaBzz1-D1,2650
same,SPOT peptide array binding signal intensity,CaBzz1-D2,952
same,SPOT peptide array binding signal intensity,CaCyk3,13.5
same,SPOT peptide array binding signal intensity,CaFus1,1380
same,SPOT peptide array binding signal intensity,CaHof1,0.5
same,SPOT peptide array binding signal intensity,CaHse1,262
same,SPOT peptide array binding signal intensity,CaLsb1,6
same,SPOT peptide array binding signal intensity,CaLsb4,589
same,SPOT peptide array binding signal intensity,CaMyo5,137
NMLKKKPLKKPLKRF,SPOT peptide array binding signal intensity,AgAbp1,2990
same,SPOT peptide array binding signal intensity,AgBbc1,12.5
same,SPOT peptide array binding signal intensity,AgBem1-D1,382
same,SPOT peptide array binding signal intensity,AgBzz1-D1,48
same,SPOT peptide array binding signal intensity,AgBzz1-D2,48
same,SPOT peptide array binding signal intensity,AgCyk3,1
same,SPOT peptide array binding signal intensity,AgFus1,450
same,SPOT peptide array binding signal intensity,AgHof1,75
same,SPOT peptide array binding signal intensity,AgHse1,924
same,SPOT peptide array binding signal intensity,AgLsb1,1
same,SPOT peptide array binding signal intensity,AgLsb4,84
same,SPOT peptide array binding signal intensity,AgMyo5,≤ 0
same,SPOT peptide array binding signal intensity,AgNbp2,275
same,SPOT peptide array binding signal intensity,AgRvs167,6.17
same,SPOT peptide array binding signal intensity,AgSho1,363
same,SPOT peptide array binding signal intensity,AgSla1-D1-D2,415
same,SPOT peptide array binding signal intensity,AgSla1-D3,10
same,SPOT peptide array binding signal intensity,CaAbp1-D1,2870
same,SPOT peptide array binding signal intensity,CaAbp1-D2,4760
same,SPOT peptide array binding signal intensity,CaBbc1,98.5
same,SPOT peptide array binding signal intensity,CaBem1-D1,268
same,SPOT peptide array binding signal intensity,CaBzz1-D1,208
same,SPOT peptide array binding signal intensity,CaBzz1-D2,225
same,SPOT peptide array binding signal intensity,CaCyk3,18
same,SPOT peptide array binding signal intensity,CaFus1,2320
same,SPOT peptide array binding signal intensity,CaHof1,≤ 0
same,SPOT peptide array binding signal intensity,CaHse1,226
same,SPOT peptide array binding signal intensity,CaLsb1,4.5
same,SPOT peptide array binding signal intensity,CaLsb4,506
same,SPOT peptide array binding signal intensity,CaMyo5,27.5
same,SPOT peptide array binding signal intensity,CaNbp2,438
same,SPOT peptide array binding signal intensity,CaRvs167,47.7
same,SPOT peptide array binding signal intensity,CaRvs167-3,44
same,SPOT peptide array binding signal intensity,CaSho1,612
same,SPOT peptide array binding signal intensity,CaSla1-D1-D2,586
same,SPOT peptide array binding signal intensity,CaSla1-D3,370
same,SPOT peptide array binding signal intensity,ScAbp1,1040
same,SPOT peptide array binding signal intensity,ScBbc1,1.5
same,SPOT peptide array binding signal intensity,ScBem1-D1,31
same,SPOT peptide array binding signal intensity,ScBzz1-D1,10
same,SPOT peptide array binding signal intensity,ScBzz1-D2,22
same,SPOT peptide array binding signal intensity,ScCyk3,28
same,SPOT peptide array binding signal intensity,ScFus1,648
same,SPOT peptide array binding signal intensity,ScHof1,0.25
same,SPOT peptide array binding signal intensity,ScHse1,1740
same,SPOT peptide array binding signal intensity,ScLsb1,1
same,SPOT peptide array binding signal intensity,ScLsb2,1
same,SPOT peptide array binding signal intensity,ScLsb3,340
same,SPOT peptide array binding signal intensity,ScLsb4,94
same,SPOT peptide array binding signal intensity,ScMyo3,2
same,SPOT peptide array binding signal intensity,ScMyo5,≤ 0
same,SPOT peptide array binding signal intensity,ScNbp2,552
same,SPOT peptide array binding signal intensity,ScPex13,194
same,SPOT peptide array binding signal intensity,ScRvs167,7
same,SPOT peptide array binding signal intensity,ScSho1,1720
same,SPOT peptide array binding signal intensity,ScSla1-D1-D2,616
same,SPOT peptide array binding signal intensity,ScSla1-D3,261
same,SPOT peptide array binding signal intensity,SpAbp1-D1,1740
same,SPOT peptide array binding signal intensity,SpBbc1,4.25
same,SPOT peptide array binding signal intensity,SpBzz1-D1,279
same,SPOT peptide array binding signal intensity,SpBzz1-D2,48.2
same,SPOT peptide array binding signal intensity,SpCyk3,7.5
same,SPOT peptide array binding signal intensity,SpHof1,134
same,SPOT peptide array binding signal intensity,SpHof1-2,26
same,SPOT peptide array binding signal intensity,SpHof1-3,804
same,SPOT peptide array binding signal intensity,SpHse1,772
same,SPOT peptide array binding signal intensity,SpLsb1,31.8
same,SPOT peptide array binding signal intensity,SpLsb4,388
same,SPOT peptide array binding signal intensity,SpMyo1,21.8
same,SPOT peptide array binding signal intensity,SpNbp2,536
same,SPOT peptide array binding signal intensity,SpPex13,73.5
same,SPOT peptide array binding signal intensity,SpRvs167,15.8
same,SPOT peptide array binding signal intensity,SpSla1-D1-D2,9
same,SPOT peptide array binding signal intensity,SpSla1-D3,106
